Screening results as filed in PubChem.
Most compounds without a hit are left out; they make up all but 1.5% or so of the library.
Cathepsin G inh: inhibitors of human cathepsin G; 62,000 tested, 0.2% active; inhibition, % at 5 µM (by protocol); AID 581; purified enzyme, AMC-tetrapeptide fluorescence, pooled mixtures;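 active = inhibition above 20% in each of the two mixture wells holding the compound; inactive = inhibition of 20% or less in either well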;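 note: 0% = enzyme control without mixture and 100% = blank lacking enzyme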
HER2 expr 66K: inhibitors of human Her2 kinase expression | P04626 | SKBR-3 HER2 protein level, AlphaScreen, 18-24 h; hits give low values | HER2 level % of control, % at 10 µM | 65,000 tested, 0.69% active | AID 645;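 active = HER2 level under 5% of the carrier-only control; inconclusive = no clear call, values can overlap the other calls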;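 note: 100% = DMSO carrier and 0% = 500 nM PU-H71 HSP90 inhibitor; lower value means stronger loss of Her2 protein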
Target sequence (P04626 whole entry, looked up): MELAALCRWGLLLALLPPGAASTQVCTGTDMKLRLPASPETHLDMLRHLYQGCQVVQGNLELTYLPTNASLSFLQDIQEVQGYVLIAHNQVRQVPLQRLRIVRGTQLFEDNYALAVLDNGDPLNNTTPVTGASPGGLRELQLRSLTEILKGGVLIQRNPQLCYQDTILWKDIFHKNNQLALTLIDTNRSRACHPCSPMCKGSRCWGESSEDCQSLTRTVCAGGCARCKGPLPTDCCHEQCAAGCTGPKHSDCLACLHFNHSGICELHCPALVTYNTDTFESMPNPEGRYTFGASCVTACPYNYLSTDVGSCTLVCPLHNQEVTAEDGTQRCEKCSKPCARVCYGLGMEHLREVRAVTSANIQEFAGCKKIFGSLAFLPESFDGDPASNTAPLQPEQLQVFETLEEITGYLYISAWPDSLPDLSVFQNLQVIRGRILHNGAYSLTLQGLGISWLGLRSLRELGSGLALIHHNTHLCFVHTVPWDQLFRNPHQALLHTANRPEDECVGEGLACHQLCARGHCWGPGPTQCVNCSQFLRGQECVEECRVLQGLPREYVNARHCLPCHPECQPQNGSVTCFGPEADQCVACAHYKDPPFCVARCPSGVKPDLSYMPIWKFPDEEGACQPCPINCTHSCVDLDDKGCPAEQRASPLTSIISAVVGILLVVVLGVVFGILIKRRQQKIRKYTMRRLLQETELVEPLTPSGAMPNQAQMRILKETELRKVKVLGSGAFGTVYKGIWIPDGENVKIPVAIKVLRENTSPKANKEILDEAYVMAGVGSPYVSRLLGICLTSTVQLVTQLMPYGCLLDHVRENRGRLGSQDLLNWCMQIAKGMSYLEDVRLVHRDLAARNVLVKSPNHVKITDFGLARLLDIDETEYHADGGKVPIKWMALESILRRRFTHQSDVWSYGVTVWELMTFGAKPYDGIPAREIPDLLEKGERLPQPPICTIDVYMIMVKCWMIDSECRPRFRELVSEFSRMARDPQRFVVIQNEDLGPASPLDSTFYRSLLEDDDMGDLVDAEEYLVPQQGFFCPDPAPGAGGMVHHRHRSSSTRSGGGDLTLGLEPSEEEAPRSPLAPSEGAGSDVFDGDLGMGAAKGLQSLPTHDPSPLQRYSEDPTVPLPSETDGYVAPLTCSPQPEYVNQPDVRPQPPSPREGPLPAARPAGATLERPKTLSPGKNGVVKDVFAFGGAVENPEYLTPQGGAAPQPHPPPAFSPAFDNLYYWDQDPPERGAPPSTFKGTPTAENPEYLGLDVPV
FXIa mix inh: blocks human factor XIa in pooled compound mixtures | P03951 | purified FXIa, fluorogenic substrate | inhibition, % at 5 µM | 62,000 tested, 0.19% active | AID 680;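 note: each value is inhibition by a whole ten-compound pool holding the compound; 0% = enzyme with no mixture and 100% = wells lacking enzyme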
FXIIa inh mix: inhibitors of human coagulation factor XIIa, pooled mixtures. P00748. purified FXIIa, fluorogenic substrate. inhibition, % at 5 µM. 62,000 tested, 0.2% active. AID 684;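 note: 0% = enzyme without compound and 100% = no enzyme blank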
C1s inh: blocks human complement C1s protease activity. P09871. purified C1s, fluorogenic AMC substrate, pooled mixtures. mean inhibition % of two 10-compound mixtures (hits give high values), % at 5 µM (by protocol). 62,000 tested, 0.16% active. AID 538;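 active = inhibition above 20% in each of the two 10-compound mixture wells holding the compound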;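 note: 0% = enzyme wells lacking compound mixture and 100% = no-enzyme blank wells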
SK-BR-3 tox 24h: SK-BR-3 proliferation inhibitors. SK-BR-3 viability, CellTiter-Glo ATP luminescence, 24 h; hits give low values. viability, % at 10 µM. 41,000 tested, 0.47% active;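 active = viability at or below the median of all test compounds minus 3 SD, in both replicates if run twice, cut at about 45% in these data; inconclusive = duplicate replicates that disagree with each other; inactive = viability above that cutoff in every replicate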;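 note: 100% = median untreated cell wells and 0% = median positive control drug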
Numbers without * were called inactive; ? = inconclusive; · = no result shown. Cut-off read from the data, not from the text of the source, unless noted: active = inhibition above about 20% (passing the limit was not always enough); inactive = the rest.

SMILES	Cathepsin G inh	HER2 expr 66K	FXIa mix inh	FXIIa inh mix	C1s inh	SK-BR-3 tox 24h
Cc1c(Cl)cccc1NC(=O)CC(NCCN1CCOCC1)C(=O)O (centres undefined)	-3	102	8	5	-1	111
O=C1CC(Sc2nnc(-c3ccccc3O)o2)C(=O)N1c1ccccc1 (centres undefined)	12	-13*	-9	9	-85	·
CC1(CC(=O)O)SC(=O)NC1=O (centres undefined)	-1	69	3	-2	-13	91
c1cncc(-c2nc3c4ccccc4nc(N4CCC(N5CCCCC5)CC4)n3n2)c1	-2	76	1	0	-22	·
CCCn1c(NCc2ccc(C)o2)nc2ccccc21	-1	86	26*	10	1	·
COC(=O)c1ccc(C(=O)Nc2ccc(N)cc2N)cc1	8	101	23*	5	14	·
CCOc1cc(-c2noc(-c3ccncc3)n2)cc(Br)c1OC	7	96	-3	8	2	29*
COc1ccc(CC(=O)Nc2cccc(-c3nnc(-c4cccc(C)c4)o3)c2)cc1OC	24	-0.4*	24	4	31	?
COc1ccc(CNC(=O)CCc2c(C)nc3ncnn3c2C)cc1	-1	78	6	8	-8	94
COc1cc(NS(=O)(=O)c2ccc(C)cc2)c2ncccc2c1	-5	-5.2*	-9	6	-26	77
Cc1ccc(S(=O)(=O)CCC(=O)c2ccc(O)cc2O)cc1	-9	-7.3*	-1	4	-35	96
Cc1ccc(OCC(=O)Nc2ccc(N3CCOCC3)cc2)cc1	45	125	51	5	60*	·
CCCCn1c2nc3ccccc3nc2c2c(=N)oc(C)nc21	-9	79	-4	3	-79	92
CCOc1ccc(CNc2ccc3c(c2)ncn3C)cc1	-8	-17*	4	11	-15	82
O=C(NCc1ccco1)c1cc2nc(C3CC3)cc(C(F)(F)F)n2n1	2	92	5	15	2	101
O=C(NCc1ccc(F)cc1)N[C@@H](Cc1ccccc1)C(=O)O	-15	118	-2	3	-26	100
O=C1CC(C(=O)N2CCOCC2)C2(CCCC2)O1 (centres undefined)	-2	124	8	3	-12	92
Cc1ccc(-c2nn3c(C)nnc3s2)cc1NC(=O)c1ccc(-c2cccc(Cl)c2)o1	9	16	4	22	1	33*
CCN1CCN(c2ncnc3c2oc2nc(C(C)C)c4c(c23)CCC4)CC1	-5	88	-3	4	-16	70
CC(=O)NC(Cc1c[nH]c2ccccc12)C(=O)OCC(=O)Nc1ccc2c(c1)OCO2 (centres undefined)	-8	-33*	3	5	-12	·
COc1ccc([C@@H]2[C@H]3CN(C(C)=O)CC=C3C(C#N)=C(N)C2(C#N)C#N)c2ccccc12	11	-0.8*	1	-1	16	81
Cn1c(=O)c2cc(NC(=O)c3ccccc3Cl)c(=O)oc2n(C)c1=O	20*	111	33*	1	14	85
O=C(Cc1cccs1)N(c1ccccc1)C1C=CS(=O)(=O)C1 (centres undefined)	9	109	3	8	16	·
CC(C)COC(=O)N1CC(O)CC1C(=O)O (centres undefined)	0	-14*	12	-11	3	95
Cc1nn(C)c(C)c1NC(=O)c1ccnn1C	15	96	7	1	21*	121
SMILES	Cathepsin G inh	HER2 expr 66K	FXIa mix inh	FXIIa inh mix	C1s inh	SK-BR-3 tox 24h
O=C(CN1CCC(c2nc3ccccc3s2)CC1)NCc1cccs1	-1	-13*	1	13	-4	94
COC(=O)Cc1c(C)c2c(OCc3nn[nH]n3)cc(C)cc2oc1=O	4	97	-4	24*	-51	88
CC1(C)COCN1S(=O)(=O)c1ccc(C(=O)Nc2nnc(-c3ccc(Cl)s3)o2)cc1	10	39	11	11	23*	110
CCOCCCn1c(C)nc2c(c1=O)c1nc3ccccc3nc1n2CCC1=CCCCC1	10	-22*	-2	6	-7	12*
Cc1cc(C)n2nc(SCc3cc(=O)n4c(C)cccc4n3)nc2n1	12	112	1	2	16	·
COc1cccc(Oc2ccc(N)cn2)c1	0	119	-9	23*	-11	92
CCc1nnc(NC(=O)c2cnccn2)s1	7	68	21*	2	11	85
CCS(=O)(=O)c1ccc(NC(=O)c2ccccc2Cl)c(O)c1	-4	90	-16	-13	-97	95
COc1ccc(CCNc2c(N)n(Cc3ccccc3)c(=O)[nH]c2=O)cc1OC	0	124	16	-17	-3	·
COC(=O)c1[nH]c2ccc(C)cc2c1NC(=O)C(C)N1CCN(C2CCCCC2)CC1 (centres undefined)	3	106	3	2	-1	87
CCOC(=O)c1cccc(NC(=O)c2cccs2)c1	10	93	2	8	14	102
COC(=O)c1ccc(C2C(C(=O)Nc3ccc(C)cc3C)=C(C)Nc3ncnn32)cc1 (centres undefined)	3	84	14	1	5	·
Cc1cc2nc(NC3=NCN(Cc4ccc5c(c4)OCO5)CN3)nc(C)c2cc1C	11	-5.8*	9	6	2	70
CCOC(=O)C1=C(c2ccccc2)N=C2SCC(=O)N2C1c1ccc2c(c1)OCO2 (centres undefined)	-5	102	6	-2	-25	·
CCC1C2CN(C(C)=O)CC=C2C(C#N)=C(N)C1(C#N)C#N (centres undefined)	-8	110	9	-3	-4	·
COc1ccc(-c2cc(C(=O)Nc3cnn(Cc4ccccc4C)c3)no2)cc1OC	8	88	11	0	-4	90
COc1ccc(OC)c(-c2cc(C(=O)Nc3c(C)nn(Cc4ccccc4)c3C)no2)c1	50*	81	20*	9	-18	133
Cc1ccc(CN2C(=O)CCC2C(=O)NCCN2CCN(c3cccc(Cl)c3)CC2)cc1 (centres undefined)	-1	81	-1	3	50	78
COc1cc(OC)c2c(C)c(Cl)c(=O)oc2c1	-6	82	-22	-1	-64	77
CCOC(=O)CSc1cc(C)nc(NC(C)=O)n1	-10	102	2	-16	-12	99
CCOc1cccc(Oc2ccc(C(F)(F)F)cn2)c1	-5	89	11	4	5	96
O=C(CN1C(=O)C2CC=CCC2C1=O)OCCN1C(=O)c2ccccc2C1=O (centres undefined)	-1	88	6	10	-9	·
